Compounds with a hit are over-represented: about 7.5% of the library has one in this group of screens.
ELG1 genotox = qHTS screen for small molecules that induce genotoxicity in human embryonic kidney (HEK293T) cells expressing luciferase-tagged ELG1 | HEK293T ELG1-luciferase reporter, luminescence, 16 h | Potency, µM (top dose mostly 46 µM), inactives show top-dose activity change, positive = activation, usual class: activators | actives 1.3% (n = 330,000) | AID 504466, 2011; note: % of control where 0% means no effect; nearly all actives have a fitted effect of over 60% in size
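After overnight (16 hr) compound treatment at 37 °C, ELG1-luciferase HEK293T cells were lysed with ONE-Glo; luminescence quantified 30 min later at room temperature.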
KinaseGlo FLuc = Counterscreen for Luciferase (Kinase-Glo TM) Inhibition. Luciferin 4-monooxygenase (Photuris pensylvanica), Q27757. Potency, µM (top dose mostly 38.3 µM), inactives show at the top dose activity change, negative = inhibition, hits mostly inhibitors. Kinase-Glo luciferase, ATP luminescence, 8 min. actives 0.28% (n = 200,000); note: % is set by controls: 0 for no effect and ±100 for the full control effect; nearly all actives have a fitted effect of over 60% in size
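Inhibition of Kinase-Glo luciferase light generation was assessed at 10 uM ATP in pH 7.2 imidazole buffer, with luminescence measured after eight minutes at ambient temperature.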
FLuc modulator = qHTS profiling assay for firefly luciferase inhibitor/activator using purifed enzyme and Km concentrations of substrates (counterscreen for miR-21 project); Luciferin 4-monooxygenase (Photinus pyralis), P08659; purified FLuc, Km substrates, luminescence inhibition; Potency, µM (series often up to 57.5 µM), for inactives: at the top dose activity change, negative = inhibition, usual class: inhibitors; actives 6.9% (n = 360,000); AID 588342, 2011;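 note: plate controls were vehicle for no effect and reference inhibitor for full effect; nearly all actives have a fitted effect of over 55% in size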
Target sequence (P08659 whole entry, looked up): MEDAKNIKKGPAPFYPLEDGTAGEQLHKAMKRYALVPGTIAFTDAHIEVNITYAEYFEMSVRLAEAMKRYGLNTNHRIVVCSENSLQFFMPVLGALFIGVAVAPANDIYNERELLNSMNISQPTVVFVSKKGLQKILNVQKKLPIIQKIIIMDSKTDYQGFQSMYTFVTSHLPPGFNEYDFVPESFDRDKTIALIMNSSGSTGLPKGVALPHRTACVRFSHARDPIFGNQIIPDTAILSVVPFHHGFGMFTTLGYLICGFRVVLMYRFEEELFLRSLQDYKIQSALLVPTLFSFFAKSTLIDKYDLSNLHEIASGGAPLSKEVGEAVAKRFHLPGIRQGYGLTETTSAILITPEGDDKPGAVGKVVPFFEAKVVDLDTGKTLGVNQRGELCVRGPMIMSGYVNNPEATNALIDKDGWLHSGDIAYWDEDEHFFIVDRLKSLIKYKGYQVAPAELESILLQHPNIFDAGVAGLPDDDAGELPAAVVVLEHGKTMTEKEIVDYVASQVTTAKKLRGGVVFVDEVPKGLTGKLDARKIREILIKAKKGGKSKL
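Purified P. pyralis luciferase (10nM final) with 10uM D-luciferin and 10uM ATP (Km levels) in 50mM Tris acetate pH 7.5, 10mM Mg acetate, 0.01% Tween-20, 0.05% BSA; qHTS 6-point titration, ~60 µM downward; luminescence read.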
NPC1 promoter act = qHTS Assay for NPC1 Promoter Activators; actives 2.4% (n = 320,000); Potency, µM (highest dose often 9.22 µM), inactives show at the highest dose activation, hits mostly activators; Huh7 NPC1 promoter luciferase reporter, 24 h; note: % of control where 0% means no effect; nearly all actives have a fitted effect of over 60% in size
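Quantitative HTS used a cell-based reporter: Huh7 cells stably bearing the NPC1 promoter upstream of luciferase were treated with compounds for 24 h, and promoter activation was read as luminescence.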
Rab9 promoter act = qHTS Assay for Rab9 Promoter Activators; Huh7 Rab9 promoter-luciferase reporter, luminescence, 24 h; Potency, µM (doses to about 9.22 µM), without a hit: top-dose activation, negative = inhibition, most hits filed as activators; actives 2.8% (n = 320,000); AID 485297, 2010; note: % of control where 0% means no effect; nearly all actives have a fitted effect of over 60% in size
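Steps: seed 1500 Huh7 Rab9-luc cells per well, rest 2 h at 37 °C; add compound in DMSO; incubate 24 h; add luciferase reagent, 10 min ambient; read luminescence.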
SMN2 splice enh = qHTS Assay for Enhancers of SMN2 Splice Variant Expression; HEK293 SMN2-luciferase splicing reporter, luminescence, 30-36 h; Potency, µM (highest dose often 46.1 µM), without a hit: top-dose activity change, positive = activation, hits mostly activators; actives 2.8% (n = 210,000); AID 1458, 2008; note: % of control where 0% means no effect; nearly all actives have a fitted effect of over 55% in size
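qHTS luciferase splicing reporter: luminescence rises when SMN2 exon 7 is included in transfected HEK293 cells. Compound exposure lasted 30-36 h at 37C, with 4.5 mM final sodium butyrate as control, followed by a ONE-Glo read.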
Active calls of the source: *; ? = inconclusive; / = no result given; [ ] = dose if it differs, or a comment. Calls come from the whole dose curve; as a rule, active = well fitted curve in the direction sought with a large enough effect; inconclusive = small, poorly fitted or top-dose-only effect, or another doubt; inactive = no such curve, though single readings can be large; an effect the other way counts as inactive or inconclusive. Potency is the fitted concentration of half-maximal effect.

SMILES	ELG1 genotox	KinaseGlo FLuc	FLuc modulator	NPC1 promoter act	Rab9 promoter act	SMN2 splice enh
Cc1nc2ccccc2c(=O)n1/N=C/c1ccccc1Cl	?	/	11µM*	?	?	/
CCN1C(=O)[C@H]2[C@H]3CN=C(SCC(=O)c4ccccc4)N3[C@@](C)(C(=O)OC)[C@H]2C1=O	0%	/	/	/	/	/
O=C(CNc1ccccc1)N/N=C/c1ccc2c(c1)OCCO2	1%	4%	9.5µM*	2%	0%	?
O=C(Nc1ccc(O)c(C(=O)O)c1)Oc1ccccc1	3%	/	13µM*	1%	12%	/
Cc1cc2n(n1)C(c1ccc3c(c1)OCO3)Nc1c(C)cccc1-2 (stereo not given)	-4%	0%	-7%	-1%	-2%	4µM*
COc1ccccc1-c1nnc(SCc2nc3ccccc3s2)n1C	4%	1%	?	20%	24%	0%
COc1ccc(C(=O)c2ccc(CC#N)s2)cc1	?	4%	12µM*	?	?	13µM*
N/C(=N\OC(=O)c1ccco1)c1ccc(Br)cc1	?	-14%	6.7µM*	?	?	20%
Cc1ccccc1-c1nc(-c2ccc(NC(=O)c3cccs3)cc2)no1	2%	-11%	13µM*	?	4µM*	-8%
N/C(=C/C(=O)c1ccccc1O)C(F)(F)F	3%	-1%	?	13%	6%	-9%
CCc1nn(CC(=O)NCc2ccccc2Cl)c(=O)c2cc3ccccc3n12	/	/	-3%	/	/	-1%
Cc1ccc(NC(=O)C2CCC(CNS(=O)(=O)c3cccc4nsnc34)CC2)c(Cl)c1 (stereo not given)	/	/	-1%	/	/	9%
COC(=O)C1=C(CN2CCc3ccccc32)NC(=O)NC1c1cc(C)ccc1C (stereo not given)	-3%	2%	0%	2%	-9%	4.5µM*
Cc1ccccc1C(=O)Nc1ccc(NC(=O)c2cccs2)cc1	/	/	?	/	/	3.5µM*
CSc1ccccc1NC(=O)CN(C)C(C)C(=O)NCc1ccc2c(c1)OCO2 (stereo not given)	-1%	/	/	/	/	/
COc1ccc(NC(=S)c2ccccc2)cc1	?	-3%	11µM*	?	?	14µM*
CCOc1ccc(NC(=O)CN(C)C(=O)c2cccc3ccccc23)cc1OCC	0%	/	3%	-3%	-5%	/
CS/C(N)=N/N=C/c1ccc([N+](=O)[O-])cc1	?	-5%	21µM*	2.8µM*	?	7%
Cc1cccc(NC(=O)c2cc3c([nH]c2=O)CC(c2ccccc2)CC3=O)c1 (stereo not given)	/	/	-3%	/	/	/
Nc1nnc(-c2ccccc2F)s1	15%	-4%	?	9%	16%	/
O=C(CCC1CCN(Cc2ccc(Cl)cc2)CC1)NC1CC1	-4%	/	-1%	-4%	-3%	/
O=C(Nc1cccc(S(=O)(=O)N2CCCCCC2)c1)c1ccc2ccccc2n1	-1%	-1%	?	12%	16%	9%
COc1ccc(/C=C/c2c(-c3ccc(OC)cc3)oc(=O)c3cc(OC)c(OC)cc23)cc1	0%	/	/	/	/	/
Cc1ccc(N2CS(=O)(=O)/C(=C/N(C)C)C2=O)cc1	?	-28%	12µM*	2µM*	1.3µM*	13µM*
Cc1cccc(C(=O)n2c(=S)nc3cc(C)ccn32)c1	0.46µM*	/	0.19µM*	0.56µM*	0.25µM*	/
SMILES	ELG1 genotox	KinaseGlo FLuc	FLuc modulator	NPC1 promoter act	Rab9 promoter act	SMN2 splice enh
COC(=O)C1=C(CSc2nncn2C)NC(=O)NC1c1cc(C)ccc1C (stereo not given)	-2%	4%	0%	-4%	-5%	17%
CN(C)C1(CNC(=O)C2CCN(S(=O)(=O)c3ccccc3C(F)(F)F)CC2)CCCCC1	5%	/	2%	4%	-6%	/
COc1ccc(C(=O)N2CCN(Cc3ccccc3)CC2)cc1[N+](=O)[O-]	-7%	/	1%	0%	-4%	/
CC(C)Oc1ccc(CNC(=O)c2ccc3c(c2)nc2n3CCCCC2)cc1	/	/	9.5µM*	/	/	/
CN(C)c1ccc(N=Cc2nc(-c3ccccc3)oc2OC(=O)c2cccc(Cl)c2)cc1	?	-5%	?	?	4.5µM*	11µM*
C/C(=N\Nc1cccc2cccnc12)c1ccccn1	?	?	0.34µM*	3.2µM*	0.79µM*	2µM*
Cc1ccc(OCCC(=O)N(CCC(C)C)c2c(N)n(Cc3ccccc3)c(=O)[nH]c2=O)cc1	2%	/	0%	-3%	-13%	/
O=C(CNC(=O)c1ccccc1Cl)N/N=C/c1ccc2c(c1)OCO2	3%	/	?	-1%	2%	/
O=C(c1ccc(CSc2nc3ccncc3n2Cc2cccc(F)c2)cc1)N1CCCCCC1	/	/	?	/	/	-16%
Cc1ccccc1-c1nc2cc(NC(=O)C3CC3)ccc2o1	4.6µM*	/	1.7µM*	0.45µM*	0.5µM*	/
COc1ccc(-c2cc(C(=O)N3CCCCCC3)no2)cc1	4.6µM*	/	1.9µM*	0.4µM*	0.45µM*	/
O=C(Nc1ccc(F)cc1)[C@H](CSCc1ccccc1)N1Cc2ccccc2C1=O	/	/	-8%	/	/	-7%
COc1ccc(-n2nc([N+](=O)[O-])c(=NCCc3ccc(Cl)cc3)n2O)cc1	-1%	2%	1%	4%	8%	?
Cc1c([N+](=O)[O-])cc(C(=O)Nc2ccc3ncccc3c2)cc1[N+](=O)[O-]	1%	/	-1%	-1%	8%	/
Cc1cccc(C(=O)NNC(=O)c2ccccc2C)c1	6%	-1%	?	6%	5%	12%
CNC(=O)c1ccc(-c2nc(-c3ccccc3)cs2)cc1	?	-1%	9.5µM*	?	4µM*	16µM*
CC1SC(C)C(=O)N(CC(=O)Nc2ccc([N+](=O)[O-])cc2)C1=O (stereo not given)	3%	3%	2%	-9%	-4%	9%
C/C(=C\C(=O)c1ccc(C)cc1)Nc1ccc(N2CCOCC2)cc1	0%	-2%	-1%	0%	14%	9%
Nc1nnc(SCC(=O)c2ccc3ccccc3c2)s1	12µM*	-2%	19µM*	4.5µM*	4µM*	?
Cc1nc2ccc(Cl)cc2nc1C	3%	/	-12%	2%	-10%	/
OC[C@@H](O)[C@@H](O[C@H]1O[C@H](CO)[C@@H](O)[C@H](O)[C@H]1O)[C@H](O)[C@@H](O)CO	/	/	-4%	-2%	-6%	/
Cc1sc2nc3ccc(N4CCCCC4)nn3c(=O)c2c1C	-1%	-1%	8.5µM*	?	?	-17%
CC(C)(C)OC(=O)N/N=C\c1ccc[nH]1	7%	-1%	19µM*	-5%	?	27%
